High-throughput results from PubChem.
MIN6 prolif: inducers of beta-cell replication in MIN6 cells. 0.29% of 330,000 active. proliferation, % at 10 µM. AID 2380. MIN6 cells proliferation, ATPlite luminescence, 48 h; cells starved in 0.2% serum; 100% = growth in 10% serum;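 active = compounds whose signal lies at least 3.5 SD above the mean of all wells on their plate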
MPTP block: inhibitors of mitochondrial permeability transition pore. isolated mouse mitochondria, Ca2+ swelling absorbance, 30 min. inhibition, % at 10 µM. 1.4% of 360,000 active. AID 602449;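 active = inhibition of 50% or more, scaled per plate between neutral and stimulator controls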
GRIN3A LBD mod: modulators (binders) of human NR3A ligand-binding domain | NR3A LBD differential scanning fluorimetry, Tm shift; 0% = protein alone, 100% = glycine-bound protein | Tm shift relative to glycine control, % at 25 µM | 2.5% of 340,000 active | AID 1259313;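 active = melting temperature shift of at least 10% of the positive control shift, at one fixed dose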
FAS-TE inh: FAS thioesterase (human) inhibition; P49327; recombinant FAS-TE, OMFH fluorogenic substrate, fluorescence endpoint; inhibition, % at 15 µM; 0.67% of 360,000 active;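 active = compounds whose normalised, plate-corrected inhibition of enzyme fluorescence in the single-dose primary screen is 50% or more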
p-CIP stab down: p/CIP protein destabilization; decrease of EGFP signal, % at 10 µM; F442A p/CIP-EGFP cells, EGFP fluorescence, 16 h; AID 1984; 0.01% of 290,000 active;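 active = EGFP signal decrease of at least 30% at 10 µM or well 3 SD below plate mean, unless failing retest; inactive = the rest, including hits failing retest or dose response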
Rh123 counter: Rhodamine 123 counter-screen of mitochondrial pore hits | 78% of 5,000 active | isolated mitochondria, membrane potential, Rhodamine 123 fluorescence | inhibition, % at 10 µM | shares compounds with MPTP block; in the data active = inhibition above about 22%
MPTP swell DR: dose response confirmation of mitochondrial permeability transition pore inhibitors. 58% of 780 active. isolated mitochondria swelling, absorbance. IC50, µM. AID 651561. shares compounds with MPTP block; in the data active = IC50 below about 20 µM
MPTP counter DR: MPTP inhibitor counter-screen activity, dose response. isolated mitochondria counterscreen, fluorescence read-out. shares compounds with MPTP block. 49% of 780 active. IC50, µM; in the data active = IC50 below about 80 µM
Hits are given with their value; – = inactive; · = not tested or not shown. The list is not random: actives were taken first. Their share in the collection is about 4.1%.

SMILES	MIN6 prolif	MPTP block	GRIN3A LBD mod	FAS-TE inh	p-CIP stab down	Rh123 counter	others
O=[N+]([O-])c1ccc(C2=NN(CCO)C(=Nc3ccc(OC(F)(F)F)cc3)SC2)cc1	–	54.3	–	–	–	52.5
Cc1nc2ccc(C(=O)OCC(=O)N(C)c3ccccc3)cc2nc1C	–	–	–	–	·	·
O=C1c2ccc(Br)cc2C(=O)N1c1ccc(Cc2ccncc2)cc1	·	102	–	–	–	92
COc1ccc(-c2csc(NC(=O)C3CCN(c4ncnc5sc(C)c(C)c45)CC3)n2)cc1OC	–	88	–	–	·	65
Cc1cc([N+](=O)[O-])ccc1NC(=S)NC1CCCC1	–	66.8	–	–	–	97.2
C[C@H](CO)N1C[C@H](C)[C@@H](CN(C)C(=O)Nc2cc(F)ccc2F)Oc2ncc(-c3cccc(F)c3)cc2C1=O	·	–	·	–	·	·
O=C(/C=C/c1ccc([N+](=O)[O-])cc1)Nc1ncc([N+](=O)[O-])s1	·	83	–	–	–	63
CCCNC(=O)NC(=O)CSc1nncs1	–	–	–	–	–	·
C=CC(C)(C)c1c2occc2c(O)c2ccc(=O)oc12	–	74	–	–	·	84
Cn1c(=O)c2c(nc(SCC(=O)N3CCc4ccccc4C3)n2C)n(C)c1=O	–	–	–	–	–	·
CC(=O)Oc1c(C)cc(Cl)cc1C(=O)Nc1ccc([N+](=O)[O-])cc1Cl	–	85	–	–	–	91
Oc1ccc(/C=N/Nc2cc(N3CCCC3)nc(N3CCCC3)n2)cc1	–	–	–	–	–	·
CCOC(=O)[C@]12CCCC=C1N(Cc1ccco1)C(=O)[C@H](CC(=O)NCc1cccc(C(F)(F)F)c1)C2	·	–	·	–	·	·
COC(=O)C1(C(=O)OC)c2cc3c(cc2CN(S(=O)(=O)c2ccc(C)cc2)C1CC(C)=O)OCO3 (stereo not given)	·	–	·	·	·	·
CC(C)CC(=O)NC(c1ccccc1Cl)c1c(O)ccc2ccccc12 (stereo not given)	–	76	–	–	–	86
O=C1c2cccc(OCc3ccc(F)cc3)c2CCN1Cc1ccc(F)cc1	–	79.4	–	–	–	83.2
COc1ccc(/C=N/Nc2cc(N3CCCC3)nc(N3CCCC3)n2)cc1	–	77	–	–	–	82
O=C(NCc1ccccc1Cl)[C@H]1CCCN1C(=O)[C@H]1CCCN1C(=O)c1cccs1	·	–	·	–	·	·
Cc1ccc(-c2nnc(Nc3ccc(C(=O)N(C)C)cc3)c3ccccc23)cc1S(=O)(=O)NCC1CCCO1 (stereo not given)	–	–	–	–	–	·
CC(C)(C)C1=CC(=O)C(=O)C(C(C)(C)C)=C1	–	79.7	–	–	–	–
Clc1cccc(N/N=C(\Cc2nc3ccccc3[nH]2)c2ccccc2)c1	–	72.3	30.6	–	–	69.5
CCOc1ccc(C(=O)Nc2cccc(NC(=O)c3cccs3)c2)cc1[N+](=O)[O-]	·	–	–	–	–	·
CCOc1ccc(CN(C)Cc2cc(=O)oc3c(C)c(C)ccc23)cc1OC	·	52	–	–	·	85
Oc1c(C=C2N=c3ccccc3=N2)sc(=S)n1C1CCCC1	–	83	–	–	–	50
CCN(CC)S(=O)(=O)c1ccc(C(=O)NCCN(C)C)cc1	–	–	–	–	–	·
SMILES	MIN6 prolif	MPTP block	GRIN3A LBD mod	FAS-TE inh	p-CIP stab down	Rh123 counter	others
Cc1ccc(/C=C/C(=O)Nc2ccc([N+](=O)[O-])cc2)o1	–	89	–	–	–	75
O=[N+]([O-])c1cccc(NC(=S)Nc2nc(-c3ccccc3Cl)cs2)c1	–	87	17	–	–	76
CC(C)c1ccc(CNc2ccc3c(c2)ncn3C)cc1	–	56.1	–	–	–	58.4
COc1ccc(NC(=O)CSc2ccc(NC(C)=O)cc2)cc1S(=O)(=O)N1CCCCC1	–	–	–	–	–	·
CCN(CC)C(=O)c1csc(COCCO)n1	·	–	·	–	·	·
COc1ccccc1N1CCN(Cc2cc(=O)c(OCC(=O)NC(C)C)co2)CC1	–	–	–	–	–	·
CC1=C(C(=O)N2CCCCCC2)CC(CC(=O)NCCc2ccccn2)C(=O)N1CCC1=CCCCC1 (stereo not given)	·	–	·	–	·	·
N#Cc1c(-c2ccccc2)c(-c2ccccc2)nn(CC(=O)NNC(=O)Nc2ccccc2)c1=O	–	–	–	–	–	·
